In PubChem BioAssay (EPA / NIEHS):
Records with an inconclusive call do not appear. Where a structure was tested more than once in an assay, its records may differ in their call. Activity calls are given as the source filed them. How the source made its calls, unless noted: active means hit-call score of the fitted dose curve at least 0.9, where 1 is the maximum; inactive means score below 0.9.

Legend:
[1] = BSK_BT_Bcell_Proliferation: Viability Assessment in the BioMAP Diversity Plus: BT Assay for B cell Proliferation (AID 2284227); conditions: primary human B cells with PBMC
Procedure, shortened: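 Using a human primary B cell–PBMC co-culture, the assay measures total protein by sulforhodamine B absorbance as a gauge of proliferation after 72 h. Analysis followed the positive fitting direction with DMSO as baseline.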

[2] = read-out: Interleukin 6 (IL6), IL6 (gene 3569); assay: BSK_BT_xIL6: BioMAP Diversity Plus: BT Assay for Interleukin 6 (IL6) Biomarker Activity (AID 2284228); conditions: primary human B cells with PBMC
Procedure, shortened: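 Human B cell/PBMC co-culture; secreted IL-6 quantified by Luminex xMAP 24 h after chemical dosing, fitted relative to DMSO. Parallel PBMC viability by Alamar Blue after 1 h pretreatment, 20 ng/mL SEB and TSST-1, 90 h incubation.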

[3] = read-out: Tumor necrosis factor (Homo sapiens) (UniProt P01375); assay: BSK_BT_xTNFa: BioMAP Diversity Plus: BT Assay for Tumor necrosis factor alpha (TNF-alpha) Biomarker Activity (AID 2284230); conditions: primary human B cells with PBMC
Procedure, shortened: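 Endpoint derived in the positive direction versus DMSO vehicle. Cells: B cells together with PBMC, exposed 24 h before TNF-alpha in the medium was read on the Luminex xMAP platform.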

[4] = read-out: Vascular cell adhesion molecule 1 (VCAM1), VCAM1 (gene 7412); assay: BSK_MyoF_VCAM1: BioMAP Diversity Plus: MyoF Assay for Vascular cell adhesion molecule 1 (VCAM1) Biomarker Activity (AID 2284231); conditions: primary human lung fibroblasts
Procedure, shortened: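 Primary human lung fibroblasts (BioMAP MyoF system) dosed with chemical, VCAM-1 measured by ELISA 24 hours later. Fitted in the positive direction against DMSO; parallel SRB staining assessed cytotoxicity.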

[5] = read-out: Collagen I, COL1A1 (gene 1277); assay: BSK_MyoF_CollagenI: BioMAP Diversity Plus: MyoF Assay for Collagen I Biomarker Activity (AID 2284238); conditions: primary human lung fibroblasts
Procedure, shortened: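 Primary human lung fibroblasts (MyoF system) treated 24 h; Collagen I quantified by ELISA and fitted in positive direction against DMSO. Parallel SRB total-protein staining assessed overt cytotoxicity.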

[6] = read-out: Collagen III, COL3A1 (gene 1281); assay: BSK_MyoF_CollagenIII: BioMAP Diversity Plus: MyoF Assay for Collagen III Biomarker Activity (AID 2284239); conditions: primary human lung fibroblasts
Procedure, shortened: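 Primary human lung fibroblasts (BioMAP MyoF system) exposed 24 h. Collagen III measured by ELISA; positive-direction fit relative to DMSO.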

[7] = read-out: Interleukin 17F (IL17F), IL17F (gene 112744); assay: BSK_BT_xIL17F: BioMAP Diversity Plus: BT Assay for Interleukin 17F (IL17F) Biomarker Activity (AID 2284243); conditions: primary human B cells with PBMC
Procedure, shortened: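 Human PBMC co-cultured with B cells, compound exposure 24 h; secreted IL-17F quantified by Luminex xMAP, referenced to DMSO control. PBMC viability measured in parallel by Alamar Blue reduction.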

[8] = read-out: Actin alpha 1 (ACTA1), ACTA1 (gene 58); assay: BSK_MyoF_ACTA1: BioMAP Diversity Plus: MyoF Assay for Actin alpha 1 (ACTA1) Biomarker Activity (AID 2284244); conditions: primary human lung fibroblasts
Procedure, shortened: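 MyoF fibroblast system (human lung); a-SMA quantified via ELISA at 24 h; DMSO-normalised, gain-of-signal endpoint.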

[9] = read-out: Interleukin 2 (IL2), IL2 (gene 3558); assay: BSK_BT_xIL2: BioMAP Diversity Plus: BT Assay for Interleukin 2 (IL2) Biomarker Activity (AID 2284245); conditions: primary human B cells with PBMC
Procedure, shortened: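 Co-cultures of primary human B cells and PBMC are treated with chemical and sampled at 24 h. IL-2 secretion is quantified by Luminex xMAP, with DMSO-treated wells as baseline.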

[10] = read-out: Basic fibroblast growth factor (bFGF), FGF2 (gene 2247); assay: BSK_MyoF_bFGF: BioMAP Diversity Plus: MyoF Assay for Basic fibroblast growth factor (bFGF) Biomarker Activity (AID 2284246); conditions: primary human lung fibroblasts
Procedure, shortened: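 Fibroblasts from human lung, 24 h dosing. bFGF by ELISA; gain of signal over DMSO.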

[11] = read-out: Collagen IV, COL4A1 (gene 1282); assay: BSK_MyoF_CollagenIV: BioMAP Diversity Plus: MyoF Assay for Collagen IV Biomarker Activity (AID 2284247); conditions: primary human lung fibroblasts
Procedure, shortened: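 Lung fibroblasts (human primary) treated with chemicals were assayed after 24 h for Collagen IV using an ELISA, with DMSO serving as negative control and baseline for a positive-direction fit.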

[12] = read-out: Monokine induced gamma interferon (MIG), CXCL9 (gene 4283); assay: BSK_KF3CT_MIG: BioMAP Diversity Plus: KF3CT Assay for Monokine induced gamma interferon (MIG) Biomarker Activity (AID 2284248); conditions: primary human keratinocytes with fibroblasts
Procedure, shortened: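 Human keratinocyte–foreskin fibroblast co-culture; MIG measured by ELISA 24 h after chemical dosing, fitted upward versus DMSO. Cytotoxicity was assessed in parallel cultures by SRB total-protein staining read at 560 nm.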

[13] = read-out: Vascular cell adhesion molecule 1 (VCAM1), VCAM1 (gene 7412); assay: BSK_BF4T_VCAM1: BioMAP Diversity Plus: BF4T Assay for Vascular cell adhesion molecule 1 (VCAM1) Biomarker Activity (AID 2284249); conditions: primary human bronchial epithelial cells with fibroblasts
Procedure, shortened: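 Cell-surface VCAM-1 quantified by ELISA after 24 h chemical exposure of human bronchial epithelial/dermal fibroblast co-cultures, with SRB staining in parallel wells for cytotoxicity; DMSO baseline, positive-direction fitting.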

[14] = read-out: Collagen I, COL1A1 (gene 1277); assay: BSK_hDFCGF_CollagenI: BioMAP Diversity Plus: hDFCGF Assay for Collagen I Biomarker Activity (AID 2284250); conditions: primary human foreskin fibroblasts
Procedure, shortened: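 Readout: Collagen I by ELISA after 24 h compound treatment of primary human foreskin fibroblasts. Endpoint analysed for increases relative to DMSO; total protein by SRB in parallel wells flagged cytotoxicity.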

[15] = read-out: Plasminogen activator inhibitor-1 (PAI1), SERPINE1 (gene 5054); assay: BSK_KF3CT_PAI1: BioMAP Diversity Plus: KF3CT Assay for Plasminogen activator inhibitor-1 (PAI1) Biomarker Activity (AID 2284252); conditions: primary human keratinocytes with fibroblasts
Procedure, shortened: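 In this co-culture of primary human keratinocytes and foreskin fibroblasts, PAI-1 was measured by ELISA at 24 h and fitted upward from DMSO.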

[16] = read-out: Monocyte Chemoattractant Protein-1 (MCP1), CCL2 (gene 6347); assay: BSK_IMphg_MCP1: BioMAP Diversity Plus: IMphg Assay for Monocyte Chemoattractant Protein-1 (MCP1) Biomarker Activity (AID 2284253); conditions: primary human endothelial cells with macrophages
Procedure, shortened: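 ELISA readout of MCP-1 at 24 hours in IMphg co-cultures of venular endothelial cells and macrophages, normalised to DMSO; parallel cultures stained with sulforhodamine B for overt cytotoxicity.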

[17] = CCTE_Mundy_HCI_hNP1_Casp3_7: CCTE's Caspase-Glo 3/7 Assay in human neuroprogenitor cells for Apoptosis, Mundy Lab (AID 2284240)
Procedure, shortened: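 Luminescent caspase-3/7 readout, 26.5 h post-dose, in human neural progenitor cells from WA09 embryonic stem cells. Cells grew 40–44 h at 37 °C, 5% CO2 before chemical addition. Activity analysed as signal increase over DMSO baseline.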

[18] = read-out: Interferon-inducible T-cell alpha chemoattractant (ITAC), CXCL11 (gene 6373); assay: BSK_hDFCGF_ITAC: BioMAP Diversity Plus: hDFCGF Assay for Interferon-inducible T-cell alpha chemoattractant (ITAC) Biomarker Activity (AID 2284251); conditions: primary human foreskin fibroblasts
Procedure, shortened: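 Measured by ELISA, the chemokine level serves as the endpoint in human skin fibroblast primary cultures 24 h after compound addition. Increases relative to DMSO-treated wells define activity.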

[19] = CCTE_Mundy_HCI_hNP1_CellTiter: CCTE's Cell Titer-Glo 2 Assay in human neuroprogenitor cells for Viability, Mundy Lab (AID 2284241; active means hit-call score of the fitted dose curve at least 0.9, where 1 is the maximum)
Procedure, shortened: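 Viability read as luminescent ATP content (CellTiter-Glo, 30 min room temperature) twenty-four hours after dosing, relative to DMSO. Cells: WA09-derived hNP1 neuroprogenitors on poly-L-ornithine/laminin, plated 40 to 44 hours before chemical.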

Measured: AC50

Chain of Tumor necrosis factor (Homo sapiens) (P01375 whole entry, looked up): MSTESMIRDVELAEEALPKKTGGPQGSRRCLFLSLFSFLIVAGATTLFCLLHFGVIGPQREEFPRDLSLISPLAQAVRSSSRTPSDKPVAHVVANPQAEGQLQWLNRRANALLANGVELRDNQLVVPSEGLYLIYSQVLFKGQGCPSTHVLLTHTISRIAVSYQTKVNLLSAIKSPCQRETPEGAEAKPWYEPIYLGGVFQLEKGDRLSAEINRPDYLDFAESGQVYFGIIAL

OCC(O)CC(F)(F)C(F)(F)C(F)(F)C(F)(F)F (stereo not given)
inactive: [1] | [2] | [3] | [4] | [5] | [6] | [7] | [8] | [9] | [10] | [11] | [12] | [13] | [14] | [15] | [16]
active: [3] 153 nM

NC(=O)C(F)(F)C(F)(F)C(F)(F)C(F)(F)C(N)=O
inactive: [1] | [2] | [3] | [4] | [5] | [6] | [17] | [7] | [8] | [9] | [10] | [11] | [12] | [13] | [14] | [18] | [15] | [16]
active: [3] 221 nM

O=C(O)C(F)(F)OC(F)(F)C(F)(F)OC(F)(F)C(F)(F)OC(F)(F)F
not listed: [17] | [18] | [19]
inactive: all other assays above

NCC(F)(F)C(F)(F)C(F)(F)C(F)(F)C(F)(F)C(F)(F)F
not listed: [6] | [17] | [18] | [19]
inactive: all other assays above

O=C(O)C(F)(F)C(F)(F)C(F)(F)OC(F)(F)F
not listed: [6] | [18]
inactive: all other assays above

FC(F)(F)C(F)(F)C(F)(F)C(F)(F)C(F)(F)C(F)(F)CC[Si](Cl)(Cl)Cl
not listed: [17] | [18] | [19]
inactive: all other assays above
